Measurements: PubChem BioAssay (NCI)
About 79,000 compounds went through this panel and 15% of them were active in at least one assay; those are over-represented in the sample as a whole. Values without a mark were called inactive. The source made the active and inactive calls. Rule as the data show it: active = growth inhibition above about 70%; inactive = the rest.

Assay: NCI Yeast Anticancer Drug Screen. Data for the sgs1 mgt1 strain (AID 161);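 also: 0% = growth of cultures given vehicle only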
Details: S. cerevisiae sgs1 mgt1 strain, stronger effect = higher value
Procedure: Growth inhibition of yeast strains with defined genetic alterations is measured as a screen for potential anti-cancer activity. Selected strains with alterations in DNA damage repair or cell cycle control were exposed to compounds and growth inhibition was measured relative to vehicle treated controls. The strain used in this assay is sgs1 mgt1

[1] = at 5.0 µM (retest, dose inferred, filed as 0.5)
[2] = at 50.0 µM (retest, dose inferred, filed as 5.0)

| Compound | growth inhibition [1] | growth inhibition [2] | growth inhibition (at 50.0 µM) |
| --- | --- | --- | --- |
| Cc1ccc(S(=O)(=O)S/C(=N\c2ccccn2)Nc2ccccn2)cc1 | 90% (active) | 5% | 58.6% |
| O=C1OC(c2ccc3c(c2)OCO3)Sc2ccccc21 (configuration not stated) | 1% | 10% | 23.4% |
| NC(=S)n1nc(-c2ccccc2)c(N=Nc2ccccc2Cl)c1-c1ccccc1 | 1% | 83% (active) | 72.9% (active) |
| CCCCCCCCCCCCCCCC1C(N)C(=O)N(C)N1C (configuration not stated) | -19% | 95% (active) | 91.7% (active) |
| C/C(=N/NC(=O)Nc1ccc(N=Nc2ccccc2)cc1)c1cccnc1 | 2% | 21% | 19.6% |
| CCCCCC[C@@H](O)C/C=C\CCCCCCCC(=O)OCCCC | -1% | -5% | 23.6% |
| CC(C)Cn1cnc2c(SCc3ccc(Cl)cc3Cl)nc(N)nc21 | 20% | 45% | 90.8% (active) |
| O=C(Nc1ccccc1C(=O)NC(=O)c1ccccc1NC(=O)c1ccccc1)c1ccccc1 | -2% | 99% (active) | 54.8% |
| Fc1ccc(NC(=S)SCc2ccccc2)cc1 | 2% | 19% | 76.8% (active) |
| CCCCCCCCCCCCCCCCCC(=O)Nc1ccn(C2OC(CO)C(O)C2O)c(=O)n1 (configuration not stated) | 43% | 41% | 67.8% |
| COc1ccc2c(c1)C1(C)CCCC(C)(C(=O)O)C1CC2 (configuration not stated) | 1% | 99% (active) | 99.6% (active) |
| CC(C)N(C(=O)CC1(O)CCCCC1)C(C)C | 1% | -11% | -14.6% |
| O=C1/C(=C\c2ccc(Cl)cc2)SC2SC=C(c3ccc([N+](=O)[O-])cc3)N12 (configuration not stated) | -4% | 92% (active) | 99.2% (active) |
| CC(=O)NC(CCC(=O)O)C(=O)O.[NH-]C1CCCCC1[NH-].[Pt+2] (configuration not stated) | 98% (active) | 99% (active) | 100% (active) |
